MARV entry inh – Marburg virus entry inhibition | Marburg virus pseudotyped entry inhibition, cell reporter | Potency, µM (titrated, usually from 37.8 µM), without a hit: at the top dose activity change, negative = inhibition, most hits filed as inhibitors | 300,000 compounds, 1.8% hits | AID 540276; calls by dose curve; tested in HEK293 cells; also: potency is read from the fitted curve at half-maximal effect; % is scaled to controls: 0 for no effect and ±100 for the full control effect
Shiga inhibitor – Shiga toxin inhibition; AID 2315; Vero cells, Shiga toxin protein synthesis inhibition reporter; 290,000 compounds, 9.2% hits; inhibition, % at 38.7 µM; in the data active = inhibition mostly above about 28%, no sharp cut-off; inactive = mostly below about 43%; also: 0% is about no effect
Lassa entry inh – Lassa virus entry inhibition; Lassa virus pseudotype entry inhibition, cell reporter; 300,000 compounds, 1.2% hits; AID 540256; Potency, µM (highest dose often 37.9 µM), inactives show top-dose activity change, negative = inhibition, hits mostly inhibitors; calls by dose curve; tested in HEK293 cells; also: potency is read from the fitted curve at half-maximal effect; % is scaled to controls: 0 for no effect and ±100 for the full control effect; nearly all actives have a fitted effect of over 50% in size
Cycloheximide cs – affects cycloheximide protein synthesis inhibition readout, counter-screen | cell reporter, cycloheximide protein synthesis inhibition counterscreen | max response, % | 300,000 compounds, 12% hits | AID 2314; in the data active = max response mostly above about 13%, no sharp cut-off; inactive = mostly below about 14%; also: read at 38.3 µM for the half of the compounds with a filed dose; 0% is about no effect
AMA1-RON2 inh – AMA1-RON2 (P. falciparum) interaction inhibition. AlphaScreen AMA1-biotinylated RON2 peptide binding. Potency, µM (titrated, usually from 58.2 µM), for inactives: top-dose activity change, negative = inhibition, usual class: inhibitors. 360,000 compounds, 0.2% hits; active = well fitted inhibition curve with a large enough effect; inconclusive = small, poorly fitted or top-dose-only effect; inactive = no such curve, though single readings can be large or run the other way;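 also: potency is read from the fitted curve at half-maximal effect; 0% = vehicle wells and -100% = peptide control; nearly all actives have a fitted effect of over 45% in size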
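AMA1 (3D7) with his tag at 25 nM final met compounds first, then biotinylated RON2 peptide at 25 nM; detection used donor plus acceptor beads, 10 µg/mL apiece, read by AlphaScreen after 30 min at room temperature.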
* marks the source's active call; other numbers are inactive results; ? = inconclusive; / = not tested or not shown; [ ] = dose if it differs, or a comment. The sample as a whole holds a higher share of hits than the screen did.

SMILES | MARV entry inh | Shiga inhibitor | Lassa entry inh | Cycloheximide cs | AMA1-RON2 inh
COc1ccc(OCC(=O)N/N=C/c2ccsc2)cc1 | 4% | 14 | -26% | -1 | 10%
COc1cccc(Nc2ncnc3c2cnn3-c2cccc(C)c2)c1 | -16% | 78* | 5% | 27* | 1%
O=S1OCCN1c1ccccc1 (stereo not drawn) | / | -4 | / | -2 | -1%
COc1ccc(CCNC(=O)c2cccn2C)cc1 | / | -15 | / | 7 | 0%
O=C(Cn1cnc2ccccc2c1=O)NC1CCS(=O)(=O)C1 (stereo not drawn) | 1% | / | 26% | / | 1%
CC(C)(C)C(=O)Nc1ccc(-c2cc3cc(Cl)ccc3o2)cc1 | 2% | 124* | / | 81* | -1%
O=C(NCCc1ccccc1)c1ccc2nccnc2c1 | 1.3µM* | 17 | 2.8µM* | -3 | 0%
Cc1nnc(SCC(=O)c2ccc(Cl)cc2)s1 | 4%[46.1 µM] | 87* | -7%[46.1 µM] | 43* | -12%
COc1ccccc1NC(=O)c1cccc(N2C(=O)C3C4C=CC(C4)C3C2=O)c1 (stereo not drawn) | 14%[46.1 µM] | -10 | 0%[46.1 µM] | 7 | -8%
O=C(c1cccnc1Cl)N1CCOCC1 | -6%[46.1 µM] | -6 | 0% | -5 | 5%
Cc1cc(C(=O)NCc2ccccc2F)cs1 | -7% | 34 | 1% | 16* | -5%
Cc1ccc(C(=O)/C=C/N(C)C)o1 | 6%[46.1 µM] | 26 | -1%[46.1 µM] | 16 | 14%
C/C(=N\Nc1cc(C)nc(NCc2ccccc2)n1)c1ccc([N+](=O)[O-])cc1 | / | -3 | / | -3 | -3%
COc1nc(-c2ccccc2)ccc1-c1noc(-c2ccccc2)n1 | ? | 42 | 17% | 11 | 13%
O=C(NC1CCN(Cc2ccccc2)CC1)c1cn(-c2ccccc2)nc1-c1cccnc1 | 11µM* | / | -3%[46.1 µM] | / | 6%
C/C(=N\N1C(=O)c2ccccc2NC1c1ccccc1)c1ccccc1O (stereo not drawn) | / | 67* | / | 23* | 85%
CCOc1ccccc1-c1noc(CSc2nnc(-c3ccccc3)n2-c2cccc(C)c2)n1 | -18%[46.1 µM] | / | -27%[46.1 µM] | / | /
O=C(CNC(=O)c1ccc(Cl)cc1Cl)OCC(=O)N1CCCC1=O | -6% | / | 16% | / | 3%
CC(=O)N1CCN(Cc2nc3cc(NC(=O)c4cccs4)ccc3n2C)CC1 | -6%[46.1 µM] | -7 | 0% | 1 | 6%
CCC(C)NC(=O)c1ccc(NS(=O)(=O)c2ccc3[nH]c(=O)[nH]c3c2)cc1 (stereo not drawn) | -9% | 13* | -11% | 28 | -11%
OCc1nc2ccccc2n1CCCOc1ccc(Br)cc1 | -13% | 40* | ? | 21* | -5%
CC(=O)Nc1ccc(/C=C/c2nc(-c3ccccc3O)n[nH]2)cc1 | / | 57* | / | 48* | 79%
Cc1ccc(C(=O)Nc2cccc(Oc3ccccc3)c2)o1 | -20% | 34 | ? | 30* | 12%
O=C(c1ccc(Br)cc1)c1cn[nH]c1-c1ccccc1O | ? | 45 | ? | 14 | 103%
CCn1cc(S(=O)(=O)c2ccc(C)cc2C)c(=O)c2cc(F)c(N3CCCC3)cc21 | / | / | -22%[46.1 µM] | / | /
SMILES | MARV entry inh | Shiga inhibitor | Lassa entry inh | Cycloheximide cs | AMA1-RON2 inh
COc1ccc(CC(=O)Nc2ccc(C(=O)Nc3ccccc3C(=O)O)cc2)cc1OC | -16%[46.1 µM] | -16 | 8% | 23* | -13%
O=C(c1c(F)cccc1F)N1CCCC(c2nc(-c3ccc(Cl)cc3)no2)C1 (stereo not drawn) | / | -8 | / | 1 | 7%
O=C(Nc1ncccc1O)c1ccc(Oc2ccccc2)cc1 | -29%[46.1 µM] | 71* | ? | 52* | 59%
CCOC(=O)c1c(N)sc2c1CCC(CC)C2 (stereo not drawn) | -15% | 22 | -1% | 10 | 0%
Cc1ccc(-n2c(C)cc(/C=N/NC(N)=S)c2C)cc1 | ? | -12 | ? | 19* | 9%
CCN(CC)Cc1c(O)ccc2occ(C(=O)c3ccccc3)c12 | / | 78* | / | 39* | -8%
COc1cc(OC)c(OC)cc1CN1CCc2nc(N3CCN(c4ccccc4F)CC3)ncc2C1 | / | / | -2%[46.1 µM] | / | /
C/C(=N\NC(=S)Nc1ccc(F)cc1)C1CC1 | 19% | 21 | 0% | 29* | 56%
CC(=O)NC(c1ccccc1)c1cc(Cl)c2cccnc2c1O (stereo not drawn) | 13µM* | -13 | ? | -1 | 0%
COc1ccc(C(C#N)N2CCC(c3ccccc3)=N2)cc1 (stereo not drawn) | ? | 43* | 3%[46.1 µM] | 21* | 30%
COC(=O)c1ccc2[nH]c3c(c2c1)CC(C)CC3 (stereo not drawn) | / | 59* | / | 36* | -21%
CCOc1ccc(C(=O)Nc2nnc(NC(=S)Nc3ccccc3)s2)cc1 | -4% | 70* | -8% | 26* | 40%
O=C(Nc1ccn(-c2ccccc2)n1)c1ccccc1Br | / | 50* | / | 38* | -4%
O=C1CN(C(=O)/C=C/c2ccc(Br)cc2)CCN1 | 17% | 25 | ? | 17* | -3%
Cc1occc1-c1nnc(SCc2nnc(-c3ccc(Cl)cc3)o2)n1C | 3% | 65* | 9% | 31* | 14%
COc1ccc(C(CNC(=O)c2ccc(OCc3c(C)noc3C)cc2)N2CCCC2)cc1 (stereo not drawn) | / | / | / | / | 5%

Screening results: PubChem BioAssay, National Center for Advancing Translational Sciences (NCATS)
